Laboratory results taken from PubChem BioAssay AID2551 (National Center for Advancing Translational Sciences (NCATS), 2010).
Out of some 310,000 compounds screened, about 17,000 (5.5%) were called active. Another 11% or so got no clear call; they are omitted. What follows is part of a selection rich in actives, with near analogues and random picks from the rest. Unmarked numbers belong to inactive results. The call rests on the fitted dose curve; in most records, active means well fitted inhibition curve with a large enough effect; inconclusive means small, poorly fitted or top-dose-only effect, or effect the other way; inactive means no such curve, though single readings can be large or run the other way.

target: Nuclear receptor ROR-gamma (Mus musculus) (UniProt P51450); experiment: qHTS for inhibitors of ROR gamma transcriptional activity; settings: Drosophila S2 Gal4-RORgamma UAS-luciferase reporter, 20 h; series mostly up to 53.6 µM; activity change, negative = inhibition: at the top concentration; further: nearly all actives have a fitted effect of over 60% in size
Sequence (P51450 whole entry, looked up, the tested form may be a part): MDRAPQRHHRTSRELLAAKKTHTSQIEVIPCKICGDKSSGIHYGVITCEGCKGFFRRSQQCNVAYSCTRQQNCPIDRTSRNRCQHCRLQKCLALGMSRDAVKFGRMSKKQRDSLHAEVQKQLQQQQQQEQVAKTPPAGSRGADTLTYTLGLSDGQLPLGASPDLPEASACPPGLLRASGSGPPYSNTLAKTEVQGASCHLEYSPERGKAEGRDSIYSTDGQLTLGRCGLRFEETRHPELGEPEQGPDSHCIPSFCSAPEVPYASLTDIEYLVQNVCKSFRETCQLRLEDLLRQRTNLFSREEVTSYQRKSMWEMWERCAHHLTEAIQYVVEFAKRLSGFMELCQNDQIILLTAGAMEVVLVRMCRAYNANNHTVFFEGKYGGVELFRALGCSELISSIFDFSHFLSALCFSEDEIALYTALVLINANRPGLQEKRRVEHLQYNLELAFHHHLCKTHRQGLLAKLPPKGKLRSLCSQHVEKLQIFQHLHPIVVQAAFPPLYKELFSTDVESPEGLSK
Source text: NIH Molecular Libraries Probe Production Network [MLPCN] NIH Chemical Genomics Center [NCGC] MLPCN Grant: R03 DA026211-01 Assay Provider: Dan Littman, New York University Assay Overview: The retinoic acid-related orphan receptor (ROR) gamma is a transcription factor that has a central role in the differentiation of Th17 cells, a subset of T helper cells that secrete the inflammatory cytokines IL-17, IL-17F, and IL-22. Th17 cells have been implicated in graft versus host disease, autoimmune disease and asthma. ROR gamma is induced in naive T helper cells in the presence of TGF-beta combined with IL-6, IL-21, or IL-23, and thereafter directs the expression of the Th17 lineage cytokines. To study the mechanism of action of ROR gamma, an insect cell-based assay was screened. This Drosophila Schneider cell line was stably transfected with two vectors: a gene expressing a fusion of the Gal4 DNA binding domain and ROR gamma transactivation domain under the control of the metallothionine promoter and a Photinus luciferase reporter regulated by the Gal4 binding site enhancer, UAS. […] Small molecule inhibitors of ROR gamma activity are detected by a decrease in luciferase reporter activity.
Assay Protocol Summary: For screening, 600 cells in 4 uL/well were dispensed into white solid 1536-well plates (Grenier) using a solenoid-based dispenser. Following transfer of 23 nL compound or DMSO vehicle by a pin tool, the plates were incubated 1 hr at ambient temperature, and 1 uL/well copper sulfate (700 uM final concentration) was added. The plates were centrifuged 15 s at 1000 RPM and incubated 20 hr at ambient temperature. After addition of 1.5 uL Photinus luciferase detection reagent, the plates were incubated 10 min at ambient temperature and then read by an ViewLux (Perkin Elmer) to detect luminescence. Keywords: NIH Roadmap, MLPCN, MLI, MLSMR, qHTS, NCGC, qHTS, nuclear hormone receptor, retinoic acid-related orphan receptor, ROR gamma
On the % scale 0 is the no-effect control and ±100 the full control effect; potency means the concentration at half of the fitted maximal effect.

Compound	activity change, negative = inhibition	Potency
CCOC(=O)c1c(S(=O)(=O)Nc2cccc(Cl)c2)c(C)n(C)c1C	-21.2%	–
COc1ccc(-n2cnnc2SCC(=O)Nc2cccc(S(N)(=O)=O)c2)cc1	-9.16%	–
Cc1ccc(CS(=O)(=O)c2ncc(Cl)c(C(=O)Nc3nnc(C)s3)n2)cc1	–	14.1 µM (active)
CCOc1ccc(NC(=S)N2CCC(NC(=O)c3ccccc3)CC2)cc1	0.515%	–
CC(C)c1ccc(NC(=O)NC2CCCCC2)cc1	2.06%	–
Cc1ccc2c(c1)N(CC(=O)N1CCC(C)CC1)C(=O)c1cccnc1O2	1.07%	–
CCn1cc(/C=C(\NC(=O)c2ccc(C)cc2)C(=O)NCCN2CCOCC2)c2ccccc21	6.77%	–
CSC(=S)N/N=C/c1c[nH]c2ccccc12	–	0.398 µM (active)
Cc1cc(CN(C)C(=O)c2cc(COc3ccc(C)c(C)c3)on2)n[nH]1	-24%	–
Cc1ccc(C(=O)O)cc1NC(=O)c1ccc(Cn2nc(C)c(Cl)c2C)o1	5.12%	–
COc1cc(OC)cc(C(=O)Nc2ccc(-c3nc4ccccc4o3)c(O)c2)c1	–	11.2 µM (active)
COc1ccc2oc(=N)c(C(=O)Nc3ccc(Br)cc3)cc2c1	-1.56%	–
COc1ccc(OCC(=O)NCCS(=O)(=O)N2CCN(c3ccc(F)cc3)CC2)cc1	2.8%	–
C[n+]1ccc(C(=O)NCc2ccccc2)cc1	-17.6%	–
COc1cc(NC(=S)NCCSc2ccc(C)cc2)cc(OC)c1	–	7.08 µM (active)
CCc1cccc(C)c1N1C(=O)CN(Cc2ccccc2)C1=S	-15.2%	–
CCOc1ccccc1Oc1cn[nH]c1-c1ccc(OC)cc1O	–	8.91 µM (active)
Cn1nc(-c2ccccc2)c2cc([N+](=O)[O-])ccc21	-15.4%	–
CCC(=O)Nc1ccc(C(=O)NNC(=O)c2ccc(Cl)cc2)cc1	10%	–
COc1ccc(N(CC(=O)NCC2CCCO2)C(=O)CCC(=O)Nc2nccs2)c(OC)c1 (configuration not stated)	6.64%	–
Cc1ccc(-n2ncc3c2CC(C)(C)CC3NC(=O)CCc2cnn(C)c2)cc1 (configuration not stated)	-2.94%	–
Cc1cccc(NC(=S)N2CCC(O)CC2)c1C	-8.16%	–
O=C(/C=C/c1ccc(Cl)cc1)NCCCn1ccnc1	-4.51%	–
O=C(Nc1cccc(-n2cnnn2)c1)c1cccnc1	12.2%	–
CSCC[C@H](NC(=O)N1CCn2c1nc1ccccc12)C(=O)NC1CCCCC1	0.349%	–
O=C(NC1CC1)C(Cc1ccccc1)NS(=O)(=O)c1ccccc1F (configuration not stated)	8.43%	–

Compound	activity change, negative = inhibition	Potency
CCOC(=O)C(=O)Nc1nc(-c2ccccc2)c(CC)s1	-31.4%	–
S=c1[nH]nc(CSCc2ccc(Cl)cc2Cl)n1-c1ccccc1	–	1.26 µM (active)
COc1ccc(C(CNCC(=O)Nc2ccccc2F)N(C)C)cc1 (configuration not stated)	-0.678%	–
Cc1ccc(-n2c(-c3ccc(Cl)cc3)n[nH]c2=S)cc1	–	3.16 µM (active)
CSc1ccc(/C=N\NC(=O)COc2ccc(Cl)cc2Br)cc1	-30.3%	–
COc1ccccc1/C=C/C(=O)NC1CC2CCC1C2 (configuration not stated)	18.8%	–
COc1ccc(CCNC(=O)CCNS(=O)(=O)c2cc(Br)cnc2N)cc1OC	-3.84%	–
CC1=CC(C)(C)NC(=S)N1c1ccccc1	–	3.16 µM (active)
O=C(NCCCn1ccnc1)c1ccccc1F	-8.55%	–
CCNC(=O)N1c2ccccc2Sc2ccccc21	7.49%	–
COC(=O)C1=CN(Cc2ccc(OC)cc2)C=C(C(=O)OC)C1c1ccc(O)c(OC)c1	2%	–
COc1ccccc1C(=O)N(C1=NC(C)CS1)c1ccc(Cl)cc1 (configuration not stated)	16.1%	–
CC(C)NS(=O)(=O)c1ccc(OCC(=O)NC2CCCCCC2)cc1	-17.8%	–
O=C(NCc1ccco1)/C(=C\c1cccc([N+](=O)[O-])c1)NC(=O)c1ccco1	0.141%	–
COc1cccc(CNC(=O)C2CCCN(c3ncnc4c3nc3n4CCCCC3)C2)c1 (configuration not stated)	-14.6%	–
Cc1oc(-c2ccccc2F)nc1CS(=O)CC(=O)NCCN1CCCCC1C (configuration not stated)	-5.2%	–
COc1cc2[nH]c(=S)n(Cc3ccc(C)o3)c(=O)c2cc1OC	–	5.01 µM (active)
CCn1ccnc1CNC(=O)CC1C(=O)NCCN1Cc1ccc(F)cc1Cl (configuration not stated)	8.52%	–
O=C(Nc1cccc2cccnc12)c1cccc(Cl)c1	0.831%	–
CS(=O)(=O)Nc1cccc(C2=NN(C(=O)c3cccc(F)c3)C(c3cccs3)C2)c1 (configuration not stated)	15.3%	–
NS(=O)(=O)c1ccc(NC(=S)NC(=O)c2cccc(Br)c2)cc1	–	11.2 µM (active)
CCOC(=O)N1CCN(CC(=O)c2c(C)[nH]c3ccccc23)CC1	-1.33%	–
COc1ccc(C(C)NC(=O)C2CCCC2)cc1 (configuration not stated)	3.72%	–
CCC(C)[C@H](NC(=O)N1CCn2c1nc1ccccc12)C(=O)NCc1ccc(OC)cc1 (some centres not stated)	22.2%	–
COc1ccc2cc(C(=O)O)n(CC(=O)c3ccccc3)c2c1	10.7%	–
O=C(N/N=C/c1cccc(O)c1)c1cc2c(ccc3ccccc32)o1	-1.2%	–
